Screens from PubChem BioAssay.
An excerpt weighted towards active compounds, which were near 9.4% of everything screened.
ELG1 repair inh: qHTS screen for small molecules that inhibit ELG1-dependent DNA repair in human embryonic kidney (HEK293T) cells expressing luciferase-tagged ELG1. HEK293T ELG1-luciferase reporter, luminescence, 16 h; DNA damage induced by 5-fluorouridine. Potency, µM (doses to about 46.1 µM), for inactives: at the top dose activity change, negative = inhibition, most hits filed as inhibitors. actives 2.3% (n = 330,000); further: on the % scale 0 is the no-effect control and ±100 the full control effect; nearly all actives have a fitted effect of over 55% in size
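Step one: seed 2,000 cells per well. Step two: pin-transfer compound or DMSO alongside 5-fluorouridine. Step three: incubate 16 hr, 37 °C, 5% CO2. Step four: add ONE-Glo, wait 30 min, read luminescence.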
ELG1 genotox: qHTS screen for small molecules that induce genotoxicity in human embryonic kidney (HEK293T) cells expressing luciferase-tagged ELG1; actives 1.3% (n = 330,000); HEK293T ELG1-luciferase reporter, luminescence, 16 h; Potency, µM (titrated, usually from 46 µM), for the others: top-dose activity change, positive = activation, actives largely listed as activators; further: % of control where 0% means no effect; nearly all actives have a fitted effect of over 60% in size
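Genotoxic stress is detected as increased luminescence from luciferase-tagged ELG1 in HEK293T cells, measured with ONE-Glo after a 16 hr treatment at 37 °C.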
Rab9 prom act: qHTS Assay for Rab9 Promoter Activators | Huh7 Rab9 promoter-luciferase reporter, luminescence, 24 h | Potency, µM (highest dose often 9.22 µM), inactives show at the top dose activation, negative = inhibition, hits mostly activators | actives 2.8% (n = 320,000) | AID 485297, 2010; further: % of control where 0% means no effect; nearly all actives have a fitted effect of over 60% in size
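Cells were plated at 1500 per well in reduced-serum medium with 10% FBS and left 2 h. Compound in DMSO was then added for 24 h at 37 °C. Reporter signal was read by luminescence after 10 min with luciferase detection reagent.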
SMN2 splice enh: qHTS Assay for Enhancers of SMN2 Splice Variant Expression; HEK293 SMN2-luciferase splicing reporter, luminescence, 30-36 h; Potency, µM (top dose mostly 46.1 µM), for inactives: at the top dose activity change, positive = activation, actives largely listed as activators; actives 2.8% (n = 210,000); AID 1458, 2008; further: % of control where 0% means no effect; nearly all actives have a fitted effect of over 55% in size
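HEK293 cells carry an SMN2 minigene-luciferase reporter in which exon 7 inclusion puts luciferase in frame. Cells were seeded at 2000 cells/well, attached for 10-12 hours, then exposed to compounds for 30-36 hours at 37C before ONE-Glo luminescence.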
NPC1 prom act: qHTS Assay for NPC1 Promoter Activators; Huh7 NPC1 promoter luciferase reporter, 24 h; Potency, µM (highest dose often 9.22 µM), for the others: at the top dose activation, usual class: activators; actives 2.4% (n = 320,000); AID 485313, 2010; further: % of control where 0% means no effect; nearly all actives have a fitted effect of over 60% in size
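NPC1 promoter–luciferase Huh7 cells; 24 h compound; luminescence.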
FLuc modulator: qHTS profiling assay for firefly luciferase inhibitor/activator using purifed enzyme and Km concentrations of substrates (counterscreen for miR-21 project). purified FLuc, Km substrates, luminescence inhibition. Potency, µM (doses to about 57.5 µM), inactives show top-dose activity change, negative = inhibition, actives largely listed as inhibitors. actives 6.9% (n = 360,000);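 further: plate controls were vehicle for no effect and reference inhibitor for full effect; nearly all actives have a fitted effect of over 55% in size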
Target sequence (P08659 whole entry, looked up): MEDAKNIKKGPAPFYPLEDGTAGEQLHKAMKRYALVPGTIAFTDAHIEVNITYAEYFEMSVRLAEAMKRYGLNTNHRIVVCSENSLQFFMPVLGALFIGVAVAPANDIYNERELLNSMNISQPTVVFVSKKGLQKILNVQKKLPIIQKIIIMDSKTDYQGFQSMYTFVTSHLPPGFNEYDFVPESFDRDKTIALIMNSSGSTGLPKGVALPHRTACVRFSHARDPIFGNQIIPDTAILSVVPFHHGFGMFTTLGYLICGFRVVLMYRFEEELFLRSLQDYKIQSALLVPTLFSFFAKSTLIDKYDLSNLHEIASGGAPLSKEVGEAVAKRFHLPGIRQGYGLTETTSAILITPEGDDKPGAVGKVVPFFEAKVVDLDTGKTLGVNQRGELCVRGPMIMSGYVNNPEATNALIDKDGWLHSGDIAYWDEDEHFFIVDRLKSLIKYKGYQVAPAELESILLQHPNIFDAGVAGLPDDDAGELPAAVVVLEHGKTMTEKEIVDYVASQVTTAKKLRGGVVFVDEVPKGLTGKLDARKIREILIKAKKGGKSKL
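Purified P. pyralis luciferase, 10 nM final, with Km-level 10 uM D-luciferin and 10 uM ATP in 50 mM Tris acetate pH 7.5, 10 mM Mg acetate, 0.01% Tween-20, 0.05% BSA; 6-point qHTS titration about 60 µM downward; luminescence read.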
* = called active by the depositor; ? = inconclusive; · = no result shown; [ ] = dose if it differs, or a comment. The call rests on the fitted dose curve; in most records, active means well fitted curve in the direction sought with a large enough effect; inconclusive means small, poorly fitted or top-dose-only effect, or another doubt; inactive means no such curve, though single readings can be large; an effect the other way counts as inactive or inconclusive. Potency means the concentration at half of the fitted maximal effect.

SMILES	ELG1 repair inh	ELG1 genotox	Rab9 prom act	SMN2 splice enh	NPC1 prom act	FLuc modulator
CC(=O)Nc1ccc2nc(NC(=O)C(Cl)(Cl)Cl)sc2c1	?	11%	26%	·	25%	15µM*
Fc1ccc(Nc2nc(N3CCOCC3)nc(N3CCOCC3)n2)cc1	?	3%	0%	·	-4%	-1%
O=C(NCc1ccccn1)c1cc(Cl)ccc1OCc1ccccc1	16µM*	-18%	8%	·	-1%	-11%
O=C(c1ccco1)N1CCC2(CC1)CCN(c1ccccn1)CC2	·	·	·	-33%	·	·
COc1ccc(Cl)cc1NC(=O)CN1C(=O)C(C)(C)c2cc(S(=O)(=O)N3CCCCC3)ccc21	·	·	·	·	·	-4%
COc1ccccc1Nc1nc(-c2cccc(N3C(=O)c4ccccc4C3=O)c2)cs1	6%	1%	-4%	6%	-1%	6.7µM*
Cn1cccc1C(=O)OCc1cc(-c2ccco2)on1	?	?	3.2µM*	·	3.5µM*	24µM*
Clc1ccc(-n2ncc3c(NCc4cccnc4)ncnc32)cc1Cl	?	?	1.1µM*	·	0.5µM*	1.1µM*
COc1cc(NC(=O)CCn2nc(C)c(S(=O)(=O)N3CCCCC3)c2C)cc(OC)c1OC	·	·	·	·	·	-1%
Cn1cccc1C(=O)N1CCC2(CC1)CCN(c1ccncc1)CC2	·	·	·	-55%	·	·
Cc1cccc(C(c2sc3nc(-c4ccco4)nn3c2O)N2CCN(Cc3ccccc3)CC2)c1 (stereo unspecified)	·	·	·	·	·	-19%
CCOC(=O)c1ccc(NC(=O)c2cn(-c3ccccc3)nc2-c2ccc(OC)c(OC)c2)cc1	·	·	·	10%	·	-1%
Cc1cccc(-n2ncc3c(NCc4cccs4)ncnc32)c1	?	?	?	10µM*	3.5µM*	9.5µM*
CCOc1ccc(NC(=O)Cn2c(=O)c(CNc3ccc(OC)cc3)cc3ccc(OC)cc32)cc1	·	·	·	·	·	-1%
Cc1ccc(-n2nc(C)c3c(-c4cccs4)c(C#N)c(N)nc32)cc1	13µM*	-9%	8%	1%	0%	?
CCc1ccc(-c2cc(C(=O)N3N=C(C(F)F)CC3(O)C(F)F)c3ccccc3n2)cc1 (stereo unspecified)	?	0%	28%	9%	21%	5.4µM*
Cc1ccc(-n2cc3c(=O)n(C)c(=O)n(C)c3c2)cc1C	12%	0%	27%	3%	28%	?
COc1ccc(C(=O)NCC(c2ccc3c(c2)OCO3)N2CCN(c3ccccc3F)CC2)cc1 (stereo unspecified)	·	·	·	·	·	-4%
COc1ccc(C(=O)CNc2ccc(C)cc2C)cc1	?	12%	36%	·	23%	12µM*
Cc1cc(/C=C(/C#N)c2cccc(F)c2)c(C)n1-c1cccnc1	?	5.2µM*	?	11µM*	?	8.5µM*
Fc1ccc2nc3[nH]c4ccccc4c3nc2c1	?	?	3.2µM*	16µM*	3.2µM*	1.9µM*
O=C(NCC1CCCN(Cc2cccc(F)c2)C1)c1cccc2ccccc12 (stereo unspecified)	?	-7%	1%	·	-1%	0%
COCCn1c(SCC(=O)Nc2cccc(S(N)(=O)=O)c2)nc2cc(Cl)ccc2c1=O	?	-5%	11%	2%	1%	-3%
CCN(CC)CC(=O)Nc1ccc(C)cc1Br	?	?	0%	·	2%	?
COC(=O)c1ccccc1NC(=O)c1ccc2c(c1)CCN2S(=O)(=O)c1ccc(Cl)cc1	·	·	·	6%	·	-1%
SMILES	ELG1 repair inh	ELG1 genotox	Rab9 prom act	SMN2 splice enh	NPC1 prom act	FLuc modulator
CCC(=O)O[C@@H]1[C@H](C)O[C@H](O[C@H]2[C@@H](N(C)C)[C@H](O)[C@@H](O[C@@H]3[C@@H](CC=O)C[C@@H](C)[C@@H](O)/C=C\C=C/C[C@@H](C)OC(=O)C[C@@H](OC(=O)CC)[C@H]3OC)O[C@H]2C)C[C@]1(C)O	·	·	·	-21%[20.6 µM]	·	·
O=C(Nc1cccn2ncnc12)c1ccc(Cl)cc1	?	-5%	18%	·	24%	-14%
CC(C)CNc1nc2ncnc(N)c2[nH]1	·	·	·	1%[9.22 µM]	·	·
Cn1c(NCc2ccco2)nc2c1c(=O)n(Cc1ccc(Br)cc1)c(=O)n2C	18µM*	-8%	-4%	-10%	-2%	0%
Cc1cc(C)c(C)c(N=Nc2nc3ccccc3n2C)c1C	?	?	19%	-41%	11%	11µM*
CCc1ccc(C(=O)Nc2cccc(-c3nn[nH]n3)c2)s1	10%	0%	23%	·	2%	1.5µM*
CN1CCc2c(sc(/N=C/c3c[nH]c4ccccc34)c2C#N)C1	?	?	2.8µM*	·	17%	1.3µM*
O=[N+]([O-])c1ccc2oc(-c3ccccc3)nc2c1	?	?	2.2µM*	16µM*	?	?
O=C(c1cc(-c2ccncc2)nc2ccccc12)N1CCN(c2ncccn2)CC1	23µM*	-5%	·	·	·	·
CSc1ccc(CCNC(=O)c2c(C)nn(-c3ccc(F)cc3)c2-n2cccc2)cc1	·	·	·	·	·	0%
CC(=O)c1cc2c(cc1NS(=O)(=O)c1cccc(C(=O)O)c1)OCO2	12%	3%	-2%	·	1%	2%
O=C(/C=C/c1ccc([N+](=O)[O-])cc1)Nc1cccc(C(=O)Nc2ccccc2C(=O)O)c1	-4%	-9%	-6%	·	-3%	5.4µM*
COc1cccc(/C=N/NC(=O)c2cc(-c3cccn3C)n[nH]2)c1O	?	6%	-43%	-96%	-28%	27µM*
CC(=O)c1cccc(NC(=O)c2noc3c2CCCC3)c1	·	·	·	2.8µM*	·	11µM*
O=[N+]([O-])c1cccc2ccc(/C=C/c3ccc(Cl)cc3)nc12	?	-1%	?	·	?	?
Cc1cccc(NC(=O)N2CCC3(CC2)Oc2ccccc2C(=O)N3Cc2ccccc2F)c1C	·	·	·	-3%	·	1%
COc1ccc(OC)c(/C=N\NC(=O)c2cc3c(ccc4ccccc43)o2)c1	16µM*	-9%	4%	·	2%	-14%
O=C(COC(=O)c1ccccc1-n1cnnn1)c1ccccc1	?	11%	9%	·	8%	19µM*
CCc1cccc(NC(c2nnc(-c3ccccc3)o2)c2ccc(F)cc2Cl)c1 (stereo unspecified)	·	·	·	·	·	0%
CC(=O)Nc1sc2c(c1C#N)CCC(C)C2 (stereo unspecified)	?	10%	11%	-4%	10%	?
